# Reference: article PMC7862700, “An all-to-all approach to the identification of sequence-specific readers for epigenetic DNA modifications on cytosine”
# Experiments:
# Assay in all cases: DAPPL (digital affinity profiling via proximity ligation, sequencing); 10 mM Tris-HCl pH 7.5, 50 mM NaCl, 1 mM DTT, 4% glycerol, room temperature, 30 min; GST-TFs on glutathione beads, 16-mer random dsDNA library, 0.1% formaldehyde crosslink after washing; high values mean tight binding
# [1] = biological target: T1, FLI1 (Homo sapiens, UniProt Q01543 1-452); conditions: protein: recombinant; tags: N-terminal GST; dsDNA, one strand shown
# T1 sequence: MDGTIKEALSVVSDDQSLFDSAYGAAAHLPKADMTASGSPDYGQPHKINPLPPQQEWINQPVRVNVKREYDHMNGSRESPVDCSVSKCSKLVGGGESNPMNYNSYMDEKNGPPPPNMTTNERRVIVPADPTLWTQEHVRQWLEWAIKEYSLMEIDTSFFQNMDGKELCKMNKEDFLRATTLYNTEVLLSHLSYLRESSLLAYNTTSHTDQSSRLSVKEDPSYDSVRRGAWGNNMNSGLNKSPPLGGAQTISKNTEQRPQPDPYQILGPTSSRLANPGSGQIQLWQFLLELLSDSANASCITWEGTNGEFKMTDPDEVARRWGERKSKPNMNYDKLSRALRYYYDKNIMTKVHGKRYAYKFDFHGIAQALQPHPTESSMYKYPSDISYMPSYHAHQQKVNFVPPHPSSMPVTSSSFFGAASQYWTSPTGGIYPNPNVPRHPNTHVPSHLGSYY
# Procedure, shortened: (§1)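 GST fusions of human transcription factors were expressed in yeast and captured with glutathione beads. Once given DNA barcodes and pooled alongside a tag-only sample, they were incubated for 30 min at room temperature with 200 nmole of a random double-stranded 16-mer DNA library in Tris/NaCl/DTT/glycerol buffer, then washed, crosslinked (0.1% formaldehyde), proximity-ligated, PCR-amplified and sequenced on an Illumina NextSeq500. The binding signal of each hexamer is its read frequency for a factor divided by its frequency for the tag-only sample.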
# [2] = biological target: T2, ELK1 (Homo sapiens, UniProt P19419 1-428); conditions: protein: recombinant; tags: N-terminal GST; dsDNA, one strand shown
# T2 sequence: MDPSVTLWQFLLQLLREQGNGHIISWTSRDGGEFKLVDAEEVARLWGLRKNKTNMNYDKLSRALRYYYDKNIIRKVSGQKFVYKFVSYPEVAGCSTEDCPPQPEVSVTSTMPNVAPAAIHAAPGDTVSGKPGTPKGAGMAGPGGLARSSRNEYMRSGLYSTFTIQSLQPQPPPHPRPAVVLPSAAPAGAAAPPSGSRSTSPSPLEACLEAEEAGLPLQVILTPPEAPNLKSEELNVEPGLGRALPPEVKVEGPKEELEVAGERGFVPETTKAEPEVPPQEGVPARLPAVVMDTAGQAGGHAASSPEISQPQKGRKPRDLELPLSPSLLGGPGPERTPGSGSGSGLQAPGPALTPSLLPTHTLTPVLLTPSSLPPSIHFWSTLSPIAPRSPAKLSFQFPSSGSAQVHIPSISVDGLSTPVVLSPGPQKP
# Procedure, shortened: as §1
# [3] = biological target: T3, GABPA (Homo sapiens, UniProt Q06546 1-454); conditions: protein: recombinant; tags: N-terminal GST; dsDNA, one strand shown
# T3 sequence: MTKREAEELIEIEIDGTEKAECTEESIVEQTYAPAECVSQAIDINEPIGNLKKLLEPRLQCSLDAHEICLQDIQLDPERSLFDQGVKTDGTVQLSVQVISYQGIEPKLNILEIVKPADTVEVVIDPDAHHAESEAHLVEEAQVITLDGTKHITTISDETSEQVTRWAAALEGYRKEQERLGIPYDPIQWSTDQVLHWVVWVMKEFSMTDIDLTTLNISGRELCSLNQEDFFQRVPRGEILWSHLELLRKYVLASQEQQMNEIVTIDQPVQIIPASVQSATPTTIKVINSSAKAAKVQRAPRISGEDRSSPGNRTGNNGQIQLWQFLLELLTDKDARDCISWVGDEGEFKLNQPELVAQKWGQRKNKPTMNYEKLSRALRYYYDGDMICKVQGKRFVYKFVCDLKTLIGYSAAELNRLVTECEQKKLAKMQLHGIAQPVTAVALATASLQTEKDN
# Procedure, shortened: as §1
# [4] = biological target: T4, ERG (Homo sapiens, UniProt P11308 1-479); conditions: protein: recombinant; tags: N-terminal GST; dsDNA, one strand shown
# T4 sequence: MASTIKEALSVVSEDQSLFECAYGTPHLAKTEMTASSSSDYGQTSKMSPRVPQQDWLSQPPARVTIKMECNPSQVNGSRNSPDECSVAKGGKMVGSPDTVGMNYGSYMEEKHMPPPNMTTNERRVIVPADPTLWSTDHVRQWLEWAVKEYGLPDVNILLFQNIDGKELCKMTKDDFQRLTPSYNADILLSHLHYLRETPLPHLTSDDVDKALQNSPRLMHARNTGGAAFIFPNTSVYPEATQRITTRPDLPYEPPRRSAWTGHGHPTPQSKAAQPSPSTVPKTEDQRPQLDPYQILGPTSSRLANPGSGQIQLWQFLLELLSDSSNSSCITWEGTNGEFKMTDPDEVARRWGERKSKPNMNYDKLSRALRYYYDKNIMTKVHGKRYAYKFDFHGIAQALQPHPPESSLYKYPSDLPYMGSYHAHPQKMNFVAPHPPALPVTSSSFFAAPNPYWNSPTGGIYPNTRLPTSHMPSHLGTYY
# Procedure, shortened: as §1
# [5] = biological target: ELF1 (Homo sapiens, UniProt P32519 1-619); conditions: protein: recombinant; tags: N-terminal GST; dsDNA, one strand shown
# Sequence of ELF1 (P32519 whole entry): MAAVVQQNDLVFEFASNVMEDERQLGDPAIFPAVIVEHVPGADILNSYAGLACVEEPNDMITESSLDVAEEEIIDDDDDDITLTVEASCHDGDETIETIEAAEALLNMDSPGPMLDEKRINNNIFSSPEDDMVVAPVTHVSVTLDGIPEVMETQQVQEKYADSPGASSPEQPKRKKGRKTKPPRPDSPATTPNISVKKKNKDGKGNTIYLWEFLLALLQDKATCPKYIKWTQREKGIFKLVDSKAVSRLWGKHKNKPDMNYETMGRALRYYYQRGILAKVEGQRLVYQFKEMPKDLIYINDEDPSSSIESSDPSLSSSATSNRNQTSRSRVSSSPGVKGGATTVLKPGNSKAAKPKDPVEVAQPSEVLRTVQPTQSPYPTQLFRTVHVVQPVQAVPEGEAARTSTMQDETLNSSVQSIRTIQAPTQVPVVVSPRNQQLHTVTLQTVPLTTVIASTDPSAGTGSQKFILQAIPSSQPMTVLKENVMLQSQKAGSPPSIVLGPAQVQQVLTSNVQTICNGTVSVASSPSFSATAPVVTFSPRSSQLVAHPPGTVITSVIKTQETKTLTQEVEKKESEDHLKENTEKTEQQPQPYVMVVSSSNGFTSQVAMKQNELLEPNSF
# Procedure, shortened: as §1
# [6] = biological target: T5, EHF (Homo sapiens, UniProt Q9NZC4 1-300); conditions: protein: recombinant; tags: N-terminal GST; dsDNA, one strand shown
# T5 sequence: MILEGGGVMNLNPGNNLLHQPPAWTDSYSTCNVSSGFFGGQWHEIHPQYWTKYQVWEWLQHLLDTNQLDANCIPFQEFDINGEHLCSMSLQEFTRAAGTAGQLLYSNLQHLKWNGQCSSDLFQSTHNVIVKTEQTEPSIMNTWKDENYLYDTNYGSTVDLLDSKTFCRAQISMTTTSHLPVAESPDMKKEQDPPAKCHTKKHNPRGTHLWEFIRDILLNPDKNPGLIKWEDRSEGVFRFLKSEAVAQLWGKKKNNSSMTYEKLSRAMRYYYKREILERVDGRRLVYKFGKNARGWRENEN
# Procedure, shortened: as §1
# [7] = biological target: SPI1 (Homo sapiens, UniProt P17947 1-270); conditions: protein: recombinant; tags: N-terminal GST; dsDNA, one strand shown
# Procedure, shortened: as §1
# [8] = biological target: SPIB (Homo sapiens, UniProt Q01892 1-262); conditions: protein: recombinant; tags: N-terminal GST; dsDNA, one strand shown
# Sequence of SPIB (Q01892 whole entry): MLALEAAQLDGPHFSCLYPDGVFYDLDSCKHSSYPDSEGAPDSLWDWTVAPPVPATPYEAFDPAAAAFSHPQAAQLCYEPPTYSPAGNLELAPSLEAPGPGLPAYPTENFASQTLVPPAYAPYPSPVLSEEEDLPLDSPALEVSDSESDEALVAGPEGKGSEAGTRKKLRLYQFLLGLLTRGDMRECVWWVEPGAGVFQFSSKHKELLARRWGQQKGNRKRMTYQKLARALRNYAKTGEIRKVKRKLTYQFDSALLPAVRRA
# Procedure, shortened: as §1
# [9] = biological target: T6, ELK3 (Homo sapiens, UniProt P41970 1-407); conditions: protein: recombinant; tags: N-terminal GST; dsDNA, one strand shown
# T6 sequence: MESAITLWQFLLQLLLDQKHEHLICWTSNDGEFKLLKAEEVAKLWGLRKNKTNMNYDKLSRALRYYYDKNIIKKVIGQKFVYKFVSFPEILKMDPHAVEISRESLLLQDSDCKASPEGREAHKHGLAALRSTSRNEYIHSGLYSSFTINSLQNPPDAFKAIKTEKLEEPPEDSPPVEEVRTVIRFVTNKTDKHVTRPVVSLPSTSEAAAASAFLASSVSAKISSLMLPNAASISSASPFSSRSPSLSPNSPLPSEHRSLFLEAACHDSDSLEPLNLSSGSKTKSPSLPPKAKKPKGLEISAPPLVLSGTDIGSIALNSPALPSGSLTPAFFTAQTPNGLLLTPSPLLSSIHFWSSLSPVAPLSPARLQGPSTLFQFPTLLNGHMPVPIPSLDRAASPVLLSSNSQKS
# Procedure, shortened: as §1
# [10] = biological target: T7, FEV (Homo sapiens, UniProt Q99581 1-238); conditions: protein: recombinant; tags: N-terminal GST; dsDNA, one strand shown
# T7 sequence: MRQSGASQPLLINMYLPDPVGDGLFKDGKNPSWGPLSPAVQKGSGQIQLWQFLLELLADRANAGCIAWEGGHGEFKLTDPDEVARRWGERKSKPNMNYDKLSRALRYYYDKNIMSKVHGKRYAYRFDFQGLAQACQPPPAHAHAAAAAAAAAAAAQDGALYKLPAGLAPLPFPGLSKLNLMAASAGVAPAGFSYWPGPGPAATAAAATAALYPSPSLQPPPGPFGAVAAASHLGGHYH
# Procedure, shortened: as §1
# [11] = biological target: ETV5 (Homo sapiens, UniProt P41161 1-510); conditions: protein: recombinant; tags: N-terminal GST; dsDNA, one strand shown
# Sequence of ETV5 (P41161 whole entry): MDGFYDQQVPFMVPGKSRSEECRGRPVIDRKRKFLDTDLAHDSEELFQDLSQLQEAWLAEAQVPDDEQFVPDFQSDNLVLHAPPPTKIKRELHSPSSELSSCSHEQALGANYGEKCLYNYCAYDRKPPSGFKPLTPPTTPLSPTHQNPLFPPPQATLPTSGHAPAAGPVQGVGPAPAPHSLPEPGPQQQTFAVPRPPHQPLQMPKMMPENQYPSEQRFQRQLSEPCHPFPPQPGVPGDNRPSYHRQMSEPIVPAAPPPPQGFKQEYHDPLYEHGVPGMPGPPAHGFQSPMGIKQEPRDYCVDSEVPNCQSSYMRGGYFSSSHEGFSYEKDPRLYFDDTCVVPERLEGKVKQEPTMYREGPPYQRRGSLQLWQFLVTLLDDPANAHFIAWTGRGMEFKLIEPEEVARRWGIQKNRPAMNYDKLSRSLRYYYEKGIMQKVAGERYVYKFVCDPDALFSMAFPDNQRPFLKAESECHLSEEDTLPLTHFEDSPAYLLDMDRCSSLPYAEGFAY
# Procedure, shortened: as §1
# [12] = biological target: HSF1 (Homo sapiens, UniProt Q00613 1-529); conditions: protein: recombinant; tags: N-terminal GST; chain copies: 3; dsDNA, one strand shown
# Sequence of HSF1 (Q00613 whole entry): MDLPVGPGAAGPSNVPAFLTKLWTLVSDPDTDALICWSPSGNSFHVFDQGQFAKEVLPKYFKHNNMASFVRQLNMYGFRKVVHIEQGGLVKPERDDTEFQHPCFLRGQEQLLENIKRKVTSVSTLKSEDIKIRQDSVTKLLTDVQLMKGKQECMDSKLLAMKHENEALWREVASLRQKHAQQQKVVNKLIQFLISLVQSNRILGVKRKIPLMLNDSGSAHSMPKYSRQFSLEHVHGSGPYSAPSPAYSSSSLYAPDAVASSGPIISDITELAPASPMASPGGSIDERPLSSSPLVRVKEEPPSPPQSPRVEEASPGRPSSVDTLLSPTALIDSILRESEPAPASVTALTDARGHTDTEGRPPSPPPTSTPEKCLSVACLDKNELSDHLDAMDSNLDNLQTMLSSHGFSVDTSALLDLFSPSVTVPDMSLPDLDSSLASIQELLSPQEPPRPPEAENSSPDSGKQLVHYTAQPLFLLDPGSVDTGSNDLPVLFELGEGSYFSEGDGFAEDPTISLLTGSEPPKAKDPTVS
# Procedure, shortened: as §1
# [13] = biological target: T8, SPIC (Homo sapiens, UniProt Q8N5J4 1-248); conditions: protein: recombinant; tags: N-terminal GST; dsDNA, one strand shown
# T8 sequence: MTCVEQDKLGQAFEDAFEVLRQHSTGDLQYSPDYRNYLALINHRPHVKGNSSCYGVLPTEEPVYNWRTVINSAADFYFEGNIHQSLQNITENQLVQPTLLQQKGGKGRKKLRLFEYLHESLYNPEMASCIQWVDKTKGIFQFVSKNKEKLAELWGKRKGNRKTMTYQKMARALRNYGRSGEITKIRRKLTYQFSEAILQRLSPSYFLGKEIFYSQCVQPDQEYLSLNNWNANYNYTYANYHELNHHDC
# Procedure, shortened: as §1
# [14] = biological target: ELF4 (Homo sapiens, UniProt Q99607 1-663); conditions: protein: recombinant; tags: N-terminal GST; dsDNA, one strand shown
# Sequence of ELF4 (Q99607 whole entry): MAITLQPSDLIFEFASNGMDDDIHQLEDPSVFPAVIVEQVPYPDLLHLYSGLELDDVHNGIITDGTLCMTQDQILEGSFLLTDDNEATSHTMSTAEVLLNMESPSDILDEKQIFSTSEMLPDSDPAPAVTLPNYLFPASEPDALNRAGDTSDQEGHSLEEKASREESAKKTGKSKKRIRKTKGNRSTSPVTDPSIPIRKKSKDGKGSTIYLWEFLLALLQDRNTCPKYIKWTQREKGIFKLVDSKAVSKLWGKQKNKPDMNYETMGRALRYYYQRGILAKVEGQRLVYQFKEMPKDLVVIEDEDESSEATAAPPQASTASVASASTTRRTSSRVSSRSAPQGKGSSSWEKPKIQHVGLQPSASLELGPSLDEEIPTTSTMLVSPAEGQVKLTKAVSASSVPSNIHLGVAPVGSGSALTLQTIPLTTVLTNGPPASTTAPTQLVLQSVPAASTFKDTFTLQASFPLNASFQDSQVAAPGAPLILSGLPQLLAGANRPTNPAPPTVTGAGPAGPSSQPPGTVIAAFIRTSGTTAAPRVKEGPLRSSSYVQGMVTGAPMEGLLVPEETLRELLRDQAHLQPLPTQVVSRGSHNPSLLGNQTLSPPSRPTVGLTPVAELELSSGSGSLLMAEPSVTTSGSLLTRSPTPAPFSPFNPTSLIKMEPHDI
# Procedure, shortened: as §1
# [15] = biological target: T9, ELK4 (Homo sapiens, UniProt P28324-2 1-405); conditions: protein: recombinant; tags: N-terminal GST; dsDNA, one strand shown
# T9 sequence: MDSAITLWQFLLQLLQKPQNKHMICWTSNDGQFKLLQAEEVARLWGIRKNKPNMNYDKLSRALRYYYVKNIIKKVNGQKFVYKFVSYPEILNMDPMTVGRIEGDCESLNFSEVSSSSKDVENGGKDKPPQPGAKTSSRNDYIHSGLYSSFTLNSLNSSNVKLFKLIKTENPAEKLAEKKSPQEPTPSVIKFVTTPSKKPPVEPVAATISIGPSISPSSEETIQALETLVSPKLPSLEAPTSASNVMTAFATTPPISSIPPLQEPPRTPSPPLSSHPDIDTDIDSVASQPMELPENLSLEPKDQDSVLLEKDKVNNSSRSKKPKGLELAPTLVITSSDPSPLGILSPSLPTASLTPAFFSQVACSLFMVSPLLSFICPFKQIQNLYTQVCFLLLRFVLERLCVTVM
# Procedure, shortened: as §1
# [16] = biological target: T10, ETV2 (Homo sapiens, UniProt O00321 1-342); conditions: protein: recombinant; tags: N-terminal GST; dsDNA, one strand shown
# T10 sequence: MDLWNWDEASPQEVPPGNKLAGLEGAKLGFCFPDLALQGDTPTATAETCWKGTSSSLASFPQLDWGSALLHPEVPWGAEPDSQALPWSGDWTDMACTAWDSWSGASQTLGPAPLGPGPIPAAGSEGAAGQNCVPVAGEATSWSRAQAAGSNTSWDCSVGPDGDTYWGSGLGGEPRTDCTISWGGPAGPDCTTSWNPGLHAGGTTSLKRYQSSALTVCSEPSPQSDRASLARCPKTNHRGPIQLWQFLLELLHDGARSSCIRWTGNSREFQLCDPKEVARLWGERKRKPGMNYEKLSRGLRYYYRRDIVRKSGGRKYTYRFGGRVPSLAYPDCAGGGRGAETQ
# Procedure, shortened: as §1
# [17] = biological target: T11, ELF3 (Homo sapiens, UniProt P78545 1-371); conditions: protein: recombinant; tags: N-terminal GST; dsDNA, one strand shown
# T11 sequence: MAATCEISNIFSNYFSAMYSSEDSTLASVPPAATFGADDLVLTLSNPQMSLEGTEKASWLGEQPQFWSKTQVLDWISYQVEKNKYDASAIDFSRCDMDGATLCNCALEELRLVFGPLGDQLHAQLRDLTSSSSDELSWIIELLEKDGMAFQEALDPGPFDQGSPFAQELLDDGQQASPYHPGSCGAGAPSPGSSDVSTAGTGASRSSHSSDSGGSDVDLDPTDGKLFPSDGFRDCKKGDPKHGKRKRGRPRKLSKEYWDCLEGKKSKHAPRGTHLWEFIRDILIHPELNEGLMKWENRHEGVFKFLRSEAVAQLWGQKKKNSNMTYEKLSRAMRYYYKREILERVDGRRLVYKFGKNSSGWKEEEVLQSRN
# Procedure, shortened: as §1
# [18] = biological target: CRX (Homo sapiens, UniProt O43186 1-299); conditions: protein: recombinant; tags: N-terminal GST; dsDNA, one strand shown
# Sequence of CRX (O43186 whole entry): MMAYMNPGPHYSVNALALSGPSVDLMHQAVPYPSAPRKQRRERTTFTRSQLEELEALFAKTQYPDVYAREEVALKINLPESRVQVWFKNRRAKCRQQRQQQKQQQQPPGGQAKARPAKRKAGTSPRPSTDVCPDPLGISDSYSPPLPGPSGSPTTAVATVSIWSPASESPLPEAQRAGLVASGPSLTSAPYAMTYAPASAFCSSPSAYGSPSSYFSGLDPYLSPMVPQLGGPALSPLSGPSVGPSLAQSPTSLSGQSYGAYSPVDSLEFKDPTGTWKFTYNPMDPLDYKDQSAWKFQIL
# Procedure, shortened: as §1
# [19] = biological target: ETV1 (Homo sapiens, UniProt P50549 1-477); conditions: protein: recombinant; tags: N-terminal GST; dsDNA, one strand shown
# Sequence of ETV1 (P50549 whole entry): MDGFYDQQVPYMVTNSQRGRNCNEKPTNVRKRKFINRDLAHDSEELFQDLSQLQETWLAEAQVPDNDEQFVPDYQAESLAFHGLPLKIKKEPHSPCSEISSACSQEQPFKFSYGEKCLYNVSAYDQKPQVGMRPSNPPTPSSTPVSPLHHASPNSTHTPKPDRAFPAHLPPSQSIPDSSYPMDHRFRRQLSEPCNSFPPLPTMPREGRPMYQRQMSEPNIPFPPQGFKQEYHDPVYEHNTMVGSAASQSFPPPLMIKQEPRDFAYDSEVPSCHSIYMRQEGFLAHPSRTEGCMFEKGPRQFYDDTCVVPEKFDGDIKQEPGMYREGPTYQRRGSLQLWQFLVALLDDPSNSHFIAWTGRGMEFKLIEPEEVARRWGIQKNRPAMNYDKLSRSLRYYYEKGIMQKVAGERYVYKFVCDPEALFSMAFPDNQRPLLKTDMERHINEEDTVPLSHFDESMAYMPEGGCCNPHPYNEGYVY
# Procedure, shortened: as §1
sequence,measurement,setting,value
ATGTAA,binding signal,[1],"1.38 fold enrichment (6-mer frequency, TF over GST control)"
same,binding signal,[2],"1.29 fold enrichment (6-mer frequency, TF over GST control)"
same,binding signal,[3],"1.13 fold enrichment (6-mer frequency, TF over GST control)"
same,binding signal,[4],"1.29 fold enrichment (6-mer frequency, TF over GST control)"
same,binding signal,[5],"1.23 fold enrichment (6-mer frequency, TF over GST control)"
same,binding signal,[6],"1.32 fold enrichment (6-mer frequency, TF over GST control)"
same,binding signal,[7],"1.23 fold enrichment (6-mer frequency, TF over GST control)"
same,binding signal,[8],"1.33 fold enrichment (6-mer frequency, TF over GST control)"
same,binding signal,[9],"1.22 fold enrichment (6-mer frequency, TF over GST control)"
same,binding signal,[10],"1.2 fold enrichment (6-mer frequency, TF over GST control)"
same,binding signal,[11],"1.24 fold enrichment (6-mer frequency, TF over GST control)"
same,binding signal,[12],"1.28 fold enrichment (6-mer frequency, TF over GST control)"
same,binding signal,[13],"1.17 fold enrichment (6-mer frequency, TF over GST control)"
same,binding signal,[14],"1.23 fold enrichment (6-mer frequency, TF over GST control)"
same,binding signal,[15],"1.28 fold enrichment (6-mer frequency, TF over GST control)"
same,binding signal,[16],"1.15 fold enrichment (6-mer frequency, TF over GST control)"
same,binding signal,[17],"1.39 fold enrichment (6-mer frequency, TF over GST control)"
same,binding signal,[18],"1.41 fold enrichment (6-mer frequency, TF over GST control)"
same,binding signal,[19],"1.27 fold enrichment (6-mer frequency, TF over GST control)"
